# From PubChem BioAssay (Tox21)
# Results filed as inconclusive are left out. A call without a number means that no potency is given here. A number with no mark means an inactive call. Activity calls are given as the source filed them. Unless noted, calls come from the whole dose curve; as a rule, active = well fitted curve in the direction sought with a large enough effect in the repeat runs; inconclusive = weak or mixed curves; inactive = no such curve, though single readings can be large; an effect the other way counts as inactive or inconclusive.
# Key:
# [1] = qHTS assay to identify small molecule agonists of the RXR signaling pathway - cell viability counter screen (AID 1159529);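 note: HEK 293T cells carrying an RXR-alpha UAS beta-lactamase reporter; series mostly up to about 77 µM; nearly all actives have a fitted effect of over 50% in size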
# Summary of the method: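 In this parallel viability measure, GeneBLAzer RXR-alpha HEK 293T cells (2% charcoal-stripped FBS) were given a 5 hr preincubation, treated with compounds 16 hr at 37 C, and read by CellTiter-Glo luminescence.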
# [2] = qHTS assay to identify small molecule antagonists of the retinoid acid receptor (RAR) signaling pathway - cell viability counter screen (AID 1159551); note: nearly all actives have a fitted effect of over 35% in size
# Summary of the method: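 C3RL4 cells were seeded overnight at 37 C, then treated with compounds plus 1 uM (final) retinol for 6 h at 37 C. Viability was read as ATP by CellTiter-Glo luminescence after 30 min at room temperature.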
# [3] = qHTS assay to identify small molecule antagonists of the retinoic acid receptor (RAR) signaling pathway (AID 1159552; note: nearly all actives have a fitted effect of over 50% in size; note: potency is the fitted concentration of half-maximal effect)
# Summary of the method: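 C3RL4 RARE-luc cells, overnight plating; retinol 1 uM final added right after compound; 6 hr 37 C; luciferase read at 30 min RT.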
# [4] = qHTS assay to identify small molecule antagonists of the estrogen related receptor (ERR) signaling pathway from Tox21 library - cell viability counter screen (AID 1224834); note: nearly all actives have a fitted effect of over 30% in size
# Summary of the method: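 ERR reporter cells were plated 6 h before compound addition, then exposed to test compounds in DMSO for 17.5 h at 37 C. Viability was read as CellTiter-Fluor fluorescence after a 30-minute incubation at 37 C.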
# [5] = molecular target: Luciferin 4-monooxygenase (Photinus pyralis) (UniProt P08659); assay: qHTS assay to identify small molecule inhibitors of firefly luciferase (AID 1224835); note: nearly all actives have a fitted effect of over 25% in size; note: potency is the fitted concentration of half-maximal effect; for activity change, negative = inhibition: series mostly up to about 120 µM
# Summary of the method: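 Quantitative HTS format; KM concentrations of both substrates. Purified P. pyralis FLuc activity quantified from luminescence images.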
# [6] = qHTS assay to identify small molecule agonists of the constitutive androstane receptor (CAR) signaling pathway - cell viability counter screen (AID 1224836); note: series mostly up to about 92 µM; nearly all actives have a fitted effect of over 45% in size
# Summary of the method: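 Using CellTiter-Fluor, viability of HepG2 cells harbouring hCAR and CYP2B6-2.2kb was measured following 23 h incubation with a 15-concentration compound series plus PK11195 (0.75 uM final).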
# [7] = qHTS assay to identify small molecule antagonists of the constitutive androstane receptor (CAR) signaling pathway - cell viability counter screen (AID 1224837); note: series mostly up to about 92 µM; nearly all actives have a fitted effect of over 45% in size
# Summary of the method: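 HepG2 cells stably expressing hCAR and a CYP2B6-2.2kb reporter were plated and pre-incubated 4 hr at 37 C/5% CO2, then given compounds at 15 concentrations plus 50 nM CITCO (final). After 23 hr, viability was read by CellTiter-Fluor fluorescence.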
# [8] = molecular target: Nuclear receptor subfamily 1 group I member 3 (Homo sapiens) (UniProt Q14994); assay: qHTS assay to identify small molecule antagonists of the constitutive androstane receptor (CAR) signaling pathway (AID 1224838); note: nearly all actives have a fitted effect of over 40% in size
# Summary of the method: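 HepG2 cells stably co-transfected with hCAR and a CYP2B6-2.2kb luciferase reporter were seeded 4 h before compound addition at 15 concentrations. Cells were stimulated with 50 nM CITCO (final) for 24 h at 37 C; luciferase luminescence was then read.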
# [9] = molecular target: Nuclear receptor subfamily 1 group I member 3 (Homo sapiens) (UniProt Q14994); assay: qHTS assay to identify small molecule agonists of the constitutive androstane receptor (CAR) signaling pathway (AID 1224839); note: nearly all actives have a fitted effect of over 15% in size; note: potency is the fitted concentration of half-maximal effect;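 for activation: HepG2 cells stably carrying human CAR and a CYP2B6 luciferase reporter; series mostly up to about 92 µM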
# Summary of the method: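 Double-stable HepG2 cells (hCAR, CYP2B6-2.2kb) seeded 4 h before compound addition. Exposure 24 h with 0.75 uM PK11195 final. Luciferase detected by ONE-Glo.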
# [10] = qHTS assay to identify small molecule antagonists of the estrogen related receptor signaling pathway with the pleiotropic PPARgamma coactivator (PGC) from Tox21 10K library - cell viability counter screen (AID 1224840; active = well fitted cell-killing curve with a large enough effect in the repeat runs, not every such curve was filed as active; note: nearly all actives have a fitted effect of over 40% in size)
# Summary of the method: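 PGC/ERR cells were seeded at 2,000 cells/well and left 6 hours at 37 C/5% CO2 before pin-tool addition of compounds in DMSO. After 17.5 hours at 37 C, CellTiter-Fluor was added and fluorescence read 30 minutes later.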
# [11] = qHTS assay to identify small molecule agonists of the estrogen related receptor signaling pathway with the pleiotropic PPARgamma coactivator (PGC) from Tox21 10K library (AID 1224842); note: nearly all actives have a fitted effect of over 15% in size
# Summary of the method: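 PGC/ERR reporter cells (NTP line) were seeded 2,000 per well, rested 6 h at 37 C/5% CO2, then pin-dosed with compounds in DMSO for 18 h at 37 C; luciferase read by One-Glo luminescence after 30 min at room temperature.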
# [12] = molecular target: Thyrotropin receptor (Homo sapiens) (UniProt P16473); assay: qHTS assay to identify small molecule agonists of the thyroid stimulating hormone receptor (TSHR) signaling pathway (AID 1224843; calls by dose curve; note: nearly all actives have a fitted effect of over 45% in size)
# Summary of the method: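 TSHR-expressing HEK293 cells (800 per well) were exposed to compounds for 30 min at room temperature. cAMP was then detected by HTRF competition with cAMP-d2 and anti-cAMP cryptate, read after 1 h at room temperature. Fifteen concentrations, triplicate.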
# [13] = qHTS assay to identify small molecule agonists of the retinoic acid receptor (RAR) signaling pathway (AID 1159553); note: potency is the fitted concentration of half-maximal effect
# Summary of the method: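 C3RL4 cells carrying a RARE luciferase reporter were plated overnight at 37 C, then exposed to compounds in DMSO for 6 hr at 37 C and 5% CO2. Luminescence was read 30 min after luciferase reagent addition at room temperature.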
# [14] = qHTS assay to identify small molecule antagonists of the estrogen related receptor signaling pathway with the pleiotropic PPARgamma coactivator (PGC) from Tox21 10K library (AID 1224841; call rule not given here; note: series mostly up to about 92 µM; actives are mostly falling curves and most rising ones were filed inactive; nearly all actives have a fitted effect of over 50% in size)
# Summary of the method: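 PGC/ERR reporter cells were seeded at 2,000 cells/well and held 6 hours at 37 C/5% CO2 before pin-tool addition of compounds in DMSO. After 18 hours at 37 C, One-Glo was added and luminescence read after 30 minutes at room temperature.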
# Chain of Thyrotropin receptor (Homo sapiens) (P16473 whole entry, looked up): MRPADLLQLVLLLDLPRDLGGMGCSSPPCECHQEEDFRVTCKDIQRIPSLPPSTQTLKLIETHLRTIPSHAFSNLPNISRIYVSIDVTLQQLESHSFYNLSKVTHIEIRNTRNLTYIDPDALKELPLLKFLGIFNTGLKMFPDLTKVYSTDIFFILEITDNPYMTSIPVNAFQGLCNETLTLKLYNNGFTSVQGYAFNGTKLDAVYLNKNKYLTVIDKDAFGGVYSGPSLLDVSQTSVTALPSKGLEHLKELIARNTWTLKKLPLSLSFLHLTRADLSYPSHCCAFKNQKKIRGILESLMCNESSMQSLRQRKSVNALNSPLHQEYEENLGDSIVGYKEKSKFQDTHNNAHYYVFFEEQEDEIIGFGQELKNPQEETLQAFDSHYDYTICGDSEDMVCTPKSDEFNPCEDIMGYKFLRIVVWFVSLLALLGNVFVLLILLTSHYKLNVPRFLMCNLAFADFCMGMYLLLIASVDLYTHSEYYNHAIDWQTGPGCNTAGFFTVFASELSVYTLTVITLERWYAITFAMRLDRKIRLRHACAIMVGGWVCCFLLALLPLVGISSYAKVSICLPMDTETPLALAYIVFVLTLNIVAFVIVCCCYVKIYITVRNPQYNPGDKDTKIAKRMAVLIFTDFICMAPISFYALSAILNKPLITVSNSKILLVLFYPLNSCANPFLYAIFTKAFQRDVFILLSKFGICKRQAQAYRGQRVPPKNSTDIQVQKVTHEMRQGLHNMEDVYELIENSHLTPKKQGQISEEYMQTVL
# Chain of Luciferin 4-monooxygenase (Photinus pyralis) (P08659 whole entry, looked up): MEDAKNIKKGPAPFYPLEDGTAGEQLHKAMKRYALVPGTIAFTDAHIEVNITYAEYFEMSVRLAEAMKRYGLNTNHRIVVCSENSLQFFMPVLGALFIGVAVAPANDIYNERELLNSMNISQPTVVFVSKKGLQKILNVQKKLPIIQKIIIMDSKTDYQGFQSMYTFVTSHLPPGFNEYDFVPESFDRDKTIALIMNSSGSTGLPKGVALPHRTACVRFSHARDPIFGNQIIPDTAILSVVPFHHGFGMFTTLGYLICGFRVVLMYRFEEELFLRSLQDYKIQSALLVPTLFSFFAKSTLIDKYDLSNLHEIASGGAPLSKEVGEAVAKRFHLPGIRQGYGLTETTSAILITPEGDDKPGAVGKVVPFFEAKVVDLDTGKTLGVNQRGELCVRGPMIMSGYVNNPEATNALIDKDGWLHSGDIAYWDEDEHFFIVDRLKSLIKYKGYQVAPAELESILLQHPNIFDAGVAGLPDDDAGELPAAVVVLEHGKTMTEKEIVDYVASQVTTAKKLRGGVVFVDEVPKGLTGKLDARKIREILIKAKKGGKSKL
# Chain of Nuclear receptor subfamily 1 group I member 3 (Homo sapiens) (Q14994 whole entry, looked up): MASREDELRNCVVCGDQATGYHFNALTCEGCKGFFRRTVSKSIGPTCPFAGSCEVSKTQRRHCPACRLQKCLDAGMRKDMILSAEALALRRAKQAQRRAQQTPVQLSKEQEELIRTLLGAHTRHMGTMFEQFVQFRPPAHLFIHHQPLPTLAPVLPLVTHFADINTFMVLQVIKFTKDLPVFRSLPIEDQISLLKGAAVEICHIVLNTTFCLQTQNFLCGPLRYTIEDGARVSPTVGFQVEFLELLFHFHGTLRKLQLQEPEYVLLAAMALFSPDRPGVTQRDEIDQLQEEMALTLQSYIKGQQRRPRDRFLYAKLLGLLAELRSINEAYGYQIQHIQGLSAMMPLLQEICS
smiles,measurement,setting,value
CC1OC1C1CCC2(C)OC2C1 (configuration not stated),Potency,[1],inactive
same,outcome,[2],inactive
same,Potency,[3],inactive
same,Potency,[4],inactive
same,Potency,[5],inactive
same,outcome,[6],inactive
same,outcome,[7],inactive
same,Potency,[8],inactive
same,Potency,[9],inactive
same,outcome,[10],inactive
CCCC(C)C(=O)OCC (configuration not stated),Potency,[1],inactive
same,outcome,[2],inactive
same,Potency,[3],inactive
same,Potency,[4],inactive
same,Potency,[5],inactive
same,outcome,[6],inactive
same,outcome,[7],inactive
same,Potency,[8],inactive
same,Potency,[9],inactive
same,outcome,[10],inactive
same,Potency,[11],inactive
same,Potency,[12],inactive
CC(=O)Nc1ccc(OCC(O)CNC(C)C)cc1 (configuration not stated),Potency,[1],inactive
same,outcome,[2],inactive
same,Potency,[3],inactive
same,Potency,[4],inactive
same,Potency,[5],inactive
same,outcome,[6],inactive
same,outcome,[7],inactive
same,Potency,[8],inactive
same,Potency,[9],inactive
same,outcome,[10],inactive
same,Potency,[12],inactive
O=C1NC(=O)C2CC=CCC12 (configuration not stated),Potency,[1],inactive
same,outcome,[2],inactive
same,Potency,[3],inactive
same,Potency,[13],inactive
same,Potency,[4],inactive
same,outcome,[6],inactive
same,outcome,[7],inactive
same,Potency,[8],inactive
same,Potency,[9],inactive
same,outcome,[10],inactive
Cc1ccc(-c2ccccc2C#N)cc1,Potency,[1],inactive
same,outcome,[2],inactive
same,Potency,[3],inactive
same,Potency,[4],inactive
same,outcome,[6],inactive
same,outcome,[7],inactive
same,Potency,[8],inactive
same,Potency,[9],inactive
same,outcome,[10],inactive
NC(N)=NCCN1CCCCCCC1,"activity change, negative = cytotoxicity",[1],-2.51% [at 0.29 µM]
same,"activity change, negative = cytotoxicity",[2],-0.855% [at 0.349 µM]
same,"activity, negative = inhibition",[3],16.3% [at 0.349 µM]
same,activation,[13],0.885% [at 0.756 µM]
same,"viability change, negative = cytotoxic",[4],1.48% [at 0.349 µM]
same,"activity change, negative = inhibition",[5],-0.118% [at 0.435 µM]
same,"viability change, negative = cytotoxic",[10],-1.22% [at 0.349 µM]
c1ccc(CCc2ccccc2)cc1,Potency,[1],inactive
same,outcome,[2],inactive
same,Potency,[3],inactive
same,Potency,[13],inactive
same,Potency,[4],inactive
same,outcome,[6],inactive
same,outcome,[7],inactive
same,Potency,[8],inactive
same,Potency,[9],inactive
same,outcome,[10],inactive
same,Potency,[14],inactive
same,Potency,[11],inactive
CC(N)C12CC3CC(CC(C3)C1)C2 (configuration not stated),Potency,[1],inactive
same,outcome,[2],inactive
same,Potency,[3],inactive
same,Potency,[13],inactive
same,Potency,[4],inactive
same,Potency,[5],inactive
same,outcome,[7],inactive
same,outcome,[10],inactive
same,Potency,[12],inactive
CC12CCC(C(=O)C1=O)C2(C)C (configuration not stated),Potency,[1],inactive
same,outcome,[2],inactive
same,Potency,[3],inactive
same,Potency,[13],inactive
same,Potency,[4],inactive
same,Potency,[5],inactive
same,outcome,[6],inactive
same,outcome,[7],inactive
same,outcome,[10],inactive
CCOC(=O)COc1cc(-n2ncc(C(F)(F)F)c(C)c2=O)c(F)cc1Cl,Potency,[1],inactive
same,outcome,[2],inactive
same,Potency,[3],inactive
same,Potency,[4],inactive
same,outcome,[6],inactive
same,outcome,[7],inactive
same,Potency,[8],inactive
same,Potency,[9],inactive
same,outcome,[10],inactive
CC1CCC(CO)CC1 (configuration not stated),Potency,[1],inactive
same,outcome,[2],inactive
same,Potency,[3],inactive
same,Potency,[4],inactive
same,Potency,[5],inactive
same,outcome,[6],inactive
same,outcome,[7],inactive
same,Potency,[8],inactive
same,Potency,[9],inactive
same,outcome,[10],inactive
same,Potency,[12],inactive
CCN(CC#N)c1cccc(C)c1,Potency,[1],inactive
same,outcome,[2],inactive
same,Potency,[3],inactive
same,Potency,[4],inactive
same,Potency,[5],inactive
same,outcome,[6],inactive
same,outcome,[7],inactive
same,Potency,[8],inactive
same,Potency,[9],inactive
same,outcome,[10],inactive
COC(=O)C1=C(C)NC(C)=C(C(=O)OC(C)C)C1c1cccc2nonc12 (configuration not stated),Potency,[1],inactive
same,outcome,[2],inactive
same,Potency,[3],21.1 µM (active)
same,Potency,[13],inactive
same,Potency,[5],inactive
same,outcome,[6],inactive
same,outcome,[7],inactive
same,Potency,[8],inactive
same,outcome,[10],inactive
same,Potency,[14],inactive
same,Potency,[11],inactive
same,Potency,[12],inactive
Cc1c(N)c(=O)n(-c2ccccc2)n1C,Potency,[1],inactive
same,outcome,[2],inactive
same,Potency,[3],inactive
same,Potency,[13],inactive
same,Potency,[4],inactive
same,outcome,[6],inactive
same,outcome,[7],inactive
same,outcome,[10],inactive
CN1CCN(c2cc3c(nn2)Oc2ccccc2N3C)CC1,"activity change, negative = cytotoxicity",[1],1.18% [at 15.8 µM]
same,"activity change, negative = cytotoxicity",[2],0.0499% [at 19 µM]
same,"activity, negative = inhibition",[3],162% [at 19 µM]
same,Potency,[13],5.8 µM (active)
same,"viability change, negative = cytotoxic",[4],4.08% [at 19 µM]
same,"viability change, negative = cytotoxic",[6],-2.12% [at 19 µM]
same,"activity change, negative = cytotoxicity",[7],-0.71% [at 19 µM]
same,"activity, negative = inhibition",[8],125% [at 19 µM]
same,Potency,[9],5.8 µM (active)
same,"viability change, negative = cytotoxic",[10],2.34% [at 19 µM]
same,activation,[12],-2.7% [at 19 µM]
CCOC(=O)C1=NOC(c2ccccc2)(c2ccccc2)C1,Potency,[1],inactive
same,outcome,[2],inactive
same,Potency,[3],inactive
same,Potency,[13],inactive
same,Potency,[4],inactive
same,Potency,[5],71 µM (active)
same,outcome,[6],inactive
same,outcome,[7],inactive
same,outcome,[10],inactive
COCCOC[C@H](CC1(C(=O)NC2CCC(C(=O)O)CC2)CCCC1)C(=O)Oc1ccc2c(c1)CCC2 (some centres not stated),Potency,[1],inactive
same,outcome,[2],inactive
same,Potency,[3],inactive
same,Potency,[13],inactive
same,Potency,[5],inactive
same,outcome,[6],inactive
same,outcome,[7],inactive
same,Potency,[8],inactive
same,Potency,[9],inactive
same,outcome,[10],inactive
same,Potency,[14],inactive
same,Potency,[11],inactive
CCCCCCCCN1CCCC1=O,Potency,[1],inactive
same,outcome,[2],inactive
same,Potency,[3],inactive
same,Potency,[4],inactive
same,Potency,[5],inactive
same,outcome,[6],inactive
same,outcome,[7],inactive
same,Potency,[8],inactive
same,Potency,[9],30.6 µM (active)
same,outcome,[10],inactive
same,Potency,[14],inactive
same,Potency,[11],inactive
Cc1ccccc1N=C(N)N=C(N)N,Potency,[1],inactive
same,outcome,[2],inactive
same,Potency,[3],inactive
same,Potency,[4],inactive
same,Potency,[5],inactive
same,outcome,[6],inactive
same,outcome,[7],inactive
same,outcome,[10],inactive
CO[C@@]1(NC(=O)C(C(=O)O)c2ccc(O)cc2)C(=O)N2C(C(=O)O)=C(CSc3nnnn3C)CO[C@@H]21 (some centres not stated),Potency,[1],inactive
same,outcome,[2],inactive
same,Potency,[3],inactive
same,Potency,[13],inactive
same,Potency,[4],inactive
same,outcome,[6],inactive
same,outcome,[7],inactive
same,Potency,[8],inactive
same,Potency,[9],inactive
same,outcome,[10],inactive
same,Potency,[14],inactive
same,Potency,[11],inactive
same,Potency,[12],inactive
CCC(C)(CN(C)C)OC(=O)c1ccccc1 (configuration not stated),Potency,[1],inactive
same,outcome,[2],inactive
same,Potency,[3],inactive
same,Potency,[13],inactive
same,Potency,[4],inactive
same,outcome,[6],inactive
same,outcome,[7],inactive
same,outcome,[10],inactive
